Source: PubChem BioAssay (NCI)
Compounds without any hit were thinned out: in the full panel of roughly 79,000, 15% have a hit. Rule as the data show it: active = growth inhibition above about 70%; inactive = the rest.

Key:
[1] = NCI Yeast Anticancer Drug Screen. Data for the rad50 strain (AID 155);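 also: 0% = growth of vehicle-only cultures of the same strain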; conditions: S. cerevisiae rad50 strain growth inhibition; at 50.0 µM; hits give high values
Outline: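 Relative growth inhibition (compound vs vehicle) was measured in yeast with a defined repair-gene alteration.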

[2] = NCI Yeast Anticancer Drug Screen. Data for the mec2-1 strain (AID 157); conditions: S. cerevisiae mec2-1 strain, at 50.0 µM, hits give high values
Outline: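 Cells of the genetically defined mec2-1 yeast strain are incubated with test compound. Inhibition of growth is calculated against vehicle-treated controls.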

[3] = NCI Yeast Anticancer Drug Screen. Data for the sgs1 mgt1 strain (AID 161);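 also: 0% = growth of cultures given vehicle only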; conditions: S. cerevisiae sgs1 mgt1 strain, at 50.0 µM, hits give high values
Outline: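 Genetically altered yeast, compound exposure, growth inhibition relative to vehicle.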

[4] = NCI Yeast Anticancer Drug Screen. Data for the cln2 rad14 strain (AID 165);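 also: 0% = growth equal to vehicle treated cultures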; conditions: S. cerevisiae cln2 rad14 strain, at 50.0 µM, hits give high values
Outline: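 The screen exposed genetically defined yeast (cln2 rad14) to test compounds and scored growth inhibition relative to vehicle-treated controls.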

[5] = NCI Yeast Anticancer Drug Screen. Data for the bub3 strain (AID 167); conditions: S. cerevisiae bub3 mutant strain, at 50.0 µM, hits give high values
Outline: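 Screening used yeast with an engineered genetic alteration affecting cell cycle control. Compound-exposed cultures were compared with vehicle cultures, and reduced growth was taken as inhibition.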

[6] = NCI Yeast Anticancer Drug Screen. Data for the mlh1 rad18 strain (AID 175); conditions: S. cerevisiae mlh1 rad18 strain growth inhibition; at 50.0 µM; hits give high values
Outline: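 Compound-treated yeast growth, normalised to vehicle controls. Strain bears defined DNA repair mutations.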

Measured: growth inhibition

Cc1[nH]c2c(C)ccc(C)c2c1CC(=O)O
inactive: [1] 29.7% | [2] -15.1% | [3] -40.8% | [4] 17.1% | [5] -24.1% | [6] 10.2%

NC(=O)/C=C/c1cccnc1
inactive: [1] 4.6% | [2] -0.65% | [3] -7.75% | [4] -34.1% | [5] 11% | [6] 13%

C=C(CO)CC(CC(=C)CCS(=O)(=O)c1ccccc1)S(=O)(=O)c1ccccc1 (stereo not given)
inactive: [1] 8.55% | [2] 1.75% | [3] -0.9% | [4] 8.85% | [5] 7.35% | [6] -5.75%

O=S1c2ccccc2N=C(c2cccc3ccccc23)CC1c1cccc2ccccc12 (stereo not given)
inactive: [1] 56.4% | [2] 38.8% | [3] 52.5% | [4] 23.8% | [5] 58.1% | [6] 41%

CSc1nc2ncnc(NCc3ccc(Cl)cc3)c2[nH]1
inactive: [1] -11% | [2] -4.35% | [3] -4.1% | [4] -43.3% | [5] -7.45% | [6] -35.7%

O=C(O)CCc1nc2c(n1-c1ccccc1)C(=O)c1ccccc1C2=O
inactive: [1] 38.2% | [2] 20.5% | [3] 34.6% | [4] 34.3% | [5] 37.6% | [6] 34.2%

O=C(O)C(Cc1cccs1)(Cc1cccs1)C(=O)O
inactive: [1] -9% | [2] -4.6% | [3] -2.9% | [4] -18.7% | [5] -9.75% | [6] -2.2%

c1ccc2c(c1)Cc1c(Cc3csc4ccccc34)ccc3cccc-2c13
inactive: [1] -14.2% | [2] -22.4% | [3] -4.1% | [4] 13.3% | [5] -5% | [6] -15.2%

CC(CCc1ccccc1)NC1=NCCO1 (stereo not given)
inactive: [1] -9.6% | [2] -12.2% | [3] -16.4% | [4] -23.6% | [5] -1.2% | [6] 2.7%

CC(NC(=O)NCCCl)c1cccc2ccccc12 (stereo not given)
inactive: [1] -7.25% | [2] -1.25% | [3] -2.4% | [4] 44.2% | [5] -8.25% | [6] 5.15%

COC(=O)C12CCC(C(=O)OC)(CC1)n1c(=O)n(-c3ccccc3)c(=O)n12
inactive: [1] -4.8% | [2] -5.15% | [3] -7.7% | [4] -16.8% | [5] -1.85% | [6] -7.15%

Cc1ccc([N+](=O)[O-])cc1NC(=O)COc1ccc(Cl)cc1Cl
inactive: [1] 6.25% | [2] 0.55% | [3] 13.5% | [4] 10.2% | [5] 1.85% | [6] 1.15%

Nc1ncnc2c1ncn2C1C=COC(CO)C1O (stereo not given)
inactive: [1] 4.95% | [2] 1.05% | [3] -6.5% | [4] 2.5% | [5] -28.5% | [6] 20.4%

C=C(C)[C@@]1(OC(=O)c2cc([N+](=O)[O-])cc([N+](=O)[O-])c2)C[C@@H]2CCCC[C@@H]21
inactive: [1] -43.5% | [2] -26.1% | [3] -15.8% | [4] 5.8% | [5] -7.9% | [6] 2.1%

Cc1cc(=O)[nH]c(Nc2nc3ccccc3[nH]2)n1
inactive: [1] 1.1% | [2] -0.75% | [3] 6.7% | [4] 20.8% | [5] -1.4% | [6] 5.9%

CCN(CC)CCNc1ccc2ncn3c4c(OC)cccc4c(=O)c1c23
inactive: [1] 2.7% | [2] -17.1% | [3] 21.8% | [4] 18.4% | [5] -46.8% | [6] 67.2%

Cc1noc2ncnc(NCCCN(C)C)c12
inactive: [1] 13.4% | [2] 4.3% | [3] -0.8% | [4] -6.95% | [5] 1.55% | [6] -0.9%

COc1ccc(C(CC(=O)O)CC(=O)O)cc1
inactive: [1] 46.3% | [2] 12.3% | [3] 16.9% | [4] 15.1% | [5] 6.35% | [6] 44.5%

O=C(NC1CCCCC1)c1ccccc1Cl
inactive: [1] 23.6% | [2] -9.75% | [3] -15.3% | [4] 24.2% | [5] -10.2% | [6] 10.3%

CCOC(=O)c1nc2ccc(C(F)(F)F)cc2nc1Nc1cc(OC)c(OC)c(OC)c1
inactive: [1] -33.4% | [2] -17.4% | [3] -30.8% | [4] 2.85% | [5] -13.6% | [6] -11.1%
